Out of some 2,400 compounds screened, about 20 (0.8%) were called active. The list comes from a sample in which actives are over-represented; it also holds similar structures and randomly drawn compounds. A number with no mark means an inactive call.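 Rule for the calls: active = AC50 no more than ten times the highest tested concentration, or full inhibition at every dose giving a flat fit (cut at about 30 µM in these data); inconclusive = flat fit with activity between 30% and 70%, or poor-quality invalid fit; inactive = AC50 more than ten times the top tested dose.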
Assay: inhibitors of ADP-Glo detection reagents, dose response, artefact control for GSK-3a inhibitor project, biochemical, luminescence, cell-free, homogeneous (AID 463205);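 note: kinase-free counter-screen against the ADP-Glo detection reagents only; potency is for inhibitors that reduce the luminescence signal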
Conditions: 5 uM ADP
In the case of `COc1ccccc1OCC(=O)Nc1sc2c(c1C(N)=O)CCC2`, the AC50 is reported as over 30 µM.
Compound `CC(=O)Nc1ccc(C2(c3ccc(NC(C)=O)cc3)NC(=O)c3ccccc32)cc1` has an AC50 of over 30 µM.
`CCN(CC)C(=O)c1oc2ccc(S(=O)(=O)N3CCCCCC3)cc2c1C` showed an AC50 of over 30 µM.
`CC(C)=CC(=O)NCc1c(Cl)cccc1-n1cccc1` gave an AC50 of over 30 µM.
In the case of `O=C(COC(=O)c1ccc(F)cc1F)Nc1ccc(Cl)cn1`, the AC50 is reported as over 30 µM.
Work on `Cc1ccc(OCC(=O)N2CCN(c3nnc(-c4ccccc4)c4ccccc34)CC2)cc1` yielded an AC50 of over 30 µM.
With `Cc1nc2ncnn2c(C)c1Cc1c(Cl)cccc1Cl` the AC50 was over 30 µM.
Work on `O=C(c1ccccc1)c1cnc(Nc2ccccc2Cl)s1` yielded an AC50 of over 30 µM.
With `Nc1ncnc2c1ncn2[C@@H]1O[C@H](COS(=O)(=O)O)[C@@H](O)[C@H]1O` the AC50 was over 30 µM.
`Fc1ccc(-c2nc3n(n2)Cc2ccccc2-3)cc1` gave an AC50 of over 30 µM.
With `O=C(COC(=O)c1cccs1)Nc1ccc(Cl)cn1` the AC50 was over 30 µM.
In the case of `CC(=O)c1sc(NC(=O)CN2C(=O)NC3(CCCC3)C2=O)nc1-c1ccccc1`, the AC50 is reported as over 30 µM.
Work on `C#CCOCCOCCOCCNc1nc(N2CCN(C(=O)CCCCCCCCCCNC(=O)[C@H]([C@@H](C)CC)n3cc(CCCCCN)nn3)CC2)nc(N2CCN(C(=O)CCCCCCCCCCNC(=O)[C@H](CO)n3cc(CCCCCN)nn3)CC2)n1` yielded an AC50 of over 30 µM.
Compound `Clc1cccc(/C=N/Nc2ncnc3ccccc23)c1` has an AC50 of over 30 µM.
With `O=C(NC1(C(F)(F)F)NC(=O)N(Cc2cccnc2)C1=O)c1ccncc1` (stereo not given) the AC50 was over 30 µM.
In the case of `COc1ccc(/C=C2\Oc3cc(OCC(=O)N4CC(O)C[C@H]4C(=O)O)ccc3C2=O)cc1OC` (stereo not given in full), the AC50 is reported as over 30 µM.
`CC(C)(C)C(=O)c1cnc(Nc2ccccc2Cl)s1` showed an AC50 of over 30 µM.
`COc1cc(OC)cc(C(=O)O/N=C(\N)c2ccccn2)c1` showed an AC50 of over 30 µM.
In the case of `CN(C)c1ccc(Nc2nc(N)c3ccccc3n2)cc1`, the AC50 is reported as 22.8 µM (active).
`Nc1nonc1-n1nnc(C(=O)N/N=C/c2ccncc2)c1CSc1ccc(Cl)cc1` showed an AC50 of over 30 µM.
`COc1cc(/C=N/NC(=O)c2cccc(C(=O)N/N=C/c3ccc(O)c(OC)c3)n2)ccc1O` gave an AC50 of over 30 µM.
Compound `COc1ccc(CCn2cnc(=O)c(C#N)c2C)cc1OC` has an AC50 of over 30 µM.
With `Nc1c(S(=O)(=O)c2ccccc2)nnn1-c1ccccc1` the AC50 was over 30 µM.
For `COc1ccc(C(=O)Nc2nc(C)cc(C)n2)cc1`, the AC50 was over 30 µM.
For `O=C(CSc1nnc(-c2ccncc2)s1)Nc1ccccc1`, the AC50 was over 30 µM.
In the case of `Cn1c(=O)c2[nH]c(N3CCOCC3)nc2n(-c2ccccc2)c1=O`, the AC50 is reported as over 30 µM.
Compound `CCOC(=O)N1CCc2c(sc3[nH]c(=S)[nH]c(=S)c23)C1` has an AC50 of over 30 µM.
With `CC(=O)N1CCN(c2ccccc2NC(=O)c2ccc(-c3cccc([N+](=O)[O-])c3)o2)CC1` the AC50 was over 30 µM.
Work on `CCCc1[nH]nc2c1C(c1ccc(O)c(OC)c1)C(C#N)=C(N)O2` (stereo not given) yielded an AC50 of over 30 µM.
Work on `Cc1sc2ncnc(NCCCN3CCCC3=O)c2c1C` yielded an AC50 of over 30 µM.
For `O=C(Nc1cccc(-c2cnc3ccccc3n2)c1)c1ccncc1`, the AC50 was over 30 µM.
Compound `Cc1ccc(S(=O)(=O)N2CCN(CC(=O)N/N=C\c3ccccn3)CC2)cc1` has an AC50 of over 30 µM.
In the case of `CCCCN(CC)C(=O)c1oc2ccc(S(=O)(=O)N3CCCC3)cc2c1C`, the AC50 is reported as over 30 µM.
`Cc1cc(=O)[nH]c2cc(O)ccc12` showed an AC50 of over 30 µM.
With `O=C1CC(c2cccs2)CC2=C1C(c1ccccc1)n1ncnc1N2` (stereo not given) the AC50 was over 30 µM.
With `Nc1nonc1-n1nnc(C(=O)N/N=C/c2ccc(Cl)cc2Cl)c1CN1CCOCC1` the AC50 was over 30 µM.
With `NC(=O)c1ccc(NC(=O)CSc2nnc(-c3ccc4c(c3)OCO4)o2)cc1` the AC50 was over 30 µM.
With `COc1ccc(S(=O)(=O)Nc2c(C(=O)O)[nH]c3ccc(OC)cc23)cc1` the AC50 was over 30 µM.
With `CCN(C(=O)C1CCCN1S(=O)(=O)c1cccc2nsnc12)c1ccccc1` (stereo not given) the AC50 was over 30 µM.
`Cc1ccc2c(c1)COc1c3ccc(C(=O)N4CCOCC4)cc3nn1-2` gave an AC50 of over 30 µM.
In the case of `Cc1ccc(-c2nc3n(n2)Cc2ccccc2-3)cc1`, the AC50 is reported as over 30 µM.
Compound `CC(=O)N1CCN(c2ccccc2NC(=O)c2ccc(Br)o2)CC1` has an AC50 of over 30 µM.
`NS(=O)(=O)c1ccc(Nc2nc(-c3ccccc3)cs2)cc1` gave an AC50 of over 30 µM.
In the case of `CC(C)(C)NC(=O)/C(=C\c1ccccc1F)NC(=O)c1ccc([N+](=O)[O-])cc1`, the AC50 is reported as over 30 µM.
Work on `CC(C)CC(=O)NC(=S)Nc1sc2c(c1C(N)=O)CCC2` yielded an AC50 of over 30 µM.
For `CC(/C=N/NC(=O)CSc1nc2ccccc2n1C)=C\c1ccco1`, the AC50 was over 30 µM.
Work on `Nc1nccnc1C(=O)N/N=C/c1ccco1` yielded an AC50 of over 30 µM.
`CCOC(=O)c1cnn(C)c1NC(=O)c1ccc(Cl)cc1Cl` gave an AC50 of over 30 µM.
`Cc1nc(NCC2CCCO2)nc2c1C(=O)CC(C)(C)C2` (stereo not given) gave an AC50 of over 30 µM.
Compound `Cc1cc(NC(=O)CCSc2nc(-c3ccco3)cc(C(F)(F)F)n2)n(-c2ccccc2)n1` has an AC50 of over 30 µM.
`C=CCSc1ncnc2c1oc1nc3c(cc12)COC(C)(C)C3` gave an AC50 of over 30 µM.
In the case of `COc1cccc(C(=O)O/N=C(\N)c2ccccn2)c1`, the AC50 is reported as 18.9 µM (active).
With `CCOC(=O)c1nnn(-c2ccc(OC)cc2)c1N` the AC50 was over 30 µM.
For `Fc1ccc(Nc2ncnc3ccccc23)cc1`, the AC50 was over 30 µM.
For `O=[N+]([O-])c1cc(S(=O)(=O)N2CCCCC2)ccc1NCCCN1CCOCC1`, the AC50 was over 30 µM.
`COCc1c(C(=O)N/N=C\c2cccnc2)nnn1-c1nonc1N` showed an AC50 of over 30 µM.
Work on `O=C(CNC(=O)c1ccccc1)N/N=C/C=C/c1ccccc1` yielded an AC50 of over 30 µM.
In the case of `CC(C)OCCCNc1nc2c([nH]1)c(=O)n(C)c(=O)n2C`, the AC50 is reported as over 30 µM.
Compound `COc1ccccc1N1CCN(C(=O)c2cc(-c3ccccc3)on2)CC1` has an AC50 of over 30 µM.
`COc1cccc(-c2nc(-c3ccccc3)[nH]c(=O)c2C#N)c1` showed an AC50 of over 30 µM.
For `COc1cccc(NC(=O)[C@@H]2CCCN2S(=O)(=O)c2cccc3cccnc23)c1`, the AC50 was over 30 µM.
Compound `CCc1c(C)c(C#N)c2nc3ccccc3n2c1NC` has an AC50 of over 30 µM.
Work on `C[n+]1cccc(C2C(C#N)=C(N)Oc3c2ccc2ccccc32)c1` (stereo not given) yielded an AC50 of over 30 µM.
For `Cn1c(N=Nc2ccccc2)nc2ccccc21`, the AC50 was 27.9 µM (active).
For `O=C(COC(=O)c1cccc(S(=O)(=O)N2CCOCC2)c1)Nc1ncc(Cl)cc1Cl`, the AC50 was over 30 µM.
`CC(OC(=O)Cc1c[nH]c2ccccc12)C(=O)c1ccccc1` (stereo not given) showed an AC50 of over 30 µM.
In the case of `Cc1ccc(NC(=O)CSCc2nc3c(nnn3Cc3ccc(F)cc3)c(=O)[nH]2)c(C)c1`, the AC50 is reported as over 30 µM.
Compound `COc1cc(Br)c(C2C(C#N)=C(N)Oc3n[nH]c(-c4cccnc4)c32)cc1OC` (stereo not given) has an AC50 of over 30 µM.
`CCOC(=O)c1sc(NC(=O)C2CC2)nc1C` gave an AC50 of over 30 µM.
With `COc1ccc(/C=C/c2nc3ccccc3n2C)cc1` the AC50 was 14.3 µM (active).
`C/C(=N\NC(=O)c1nnn(-c2nonc2N)c1-c1ccccc1)c1cccnc1` gave an AC50 of over 30 µM.
Work on `COc1ccc(-c2nnc(SCC(=O)Nc3ccccc3OC)o2)cc1` yielded an AC50 of over 30 µM.
Work on `CN(C)Cc1c(C(=O)N/N=C/C2CC=CCC2)nnn1-c1nonc1N` (stereo not given) yielded an AC50 of over 30 µM.
`O=C(NCCN1CCN(Cc2ccccc2)CC1)Nc1cc(Cl)cc(Cl)c1` showed an AC50 of over 30 µM.
For `CC(C)N=C(NC#N)SCc1ccc(F)cc1`, the AC50 was over 30 µM.
Work on `CC(=NCCCn1ccnc1)c1c(O)n(Cc2ccccc2)c(=O)[nH]c1=O` yielded an AC50 of over 30 µM.
`Cc1nnc(SCC(=O)N2c3ccccc3CC2C)s1` (stereo not given) gave an AC50 of over 30 µM.
`O=C(c1ccc(Cl)cc1)c1cnc(Nc2ccccc2)s1` showed an AC50 of over 30 µM.
`COc1ccc(O)c(-c2nc(N)nc(N)n2)c1` gave an AC50 of over 30 µM.
`CCn1c2ccc(F)cc2c2nc3ccccc3nc21` gave an AC50 of over 30 µM.
For `O=C(c1ccc2c3n(nc2c1)-c1ccccc1CO3)N1CCOCC1`, the AC50 was 22.5 µM (active).
`CC(C)c1cc(C(N)=O)c(NC(=O)C2CCC2)s1` gave an AC50 of over 30 µM.
In the case of `COc1ccc(C(=O)O/N=C(\N)c2ccccn2)c(OC)c1`, the AC50 is reported as over 30 µM.
Compound `Cc1ccc(C(=O)O/N=C(\N)c2cccc([N+](=O)[O-])c2)cc1` has an AC50 of over 30 µM.
For `CC(=O)Nc1cccc(-c2csc(Nc3ccc(C)cn3)n2)c1`, the AC50 was over 30 µM.
Work on `O=C(CSc1ccccc1)Nc1ccc2c(c1)C(=O)NC2=O` yielded an AC50 of over 30 µM.
`CCOC(=O)c1c(NC(=O)CN2C(=O)NC3(CCCCC3C)C2=O)sc(C)c1CC` (stereo not given) showed an AC50 of over 30 µM.
Compound `C(=N\Nc1ncnc2sc3c(c12)CCC3)/c1ccncc1` has an AC50 of over 30 µM.
With `COc1ccccc1/C=N/NC(=O)c1nnn(-c2nonc2N)c1-c1cccs1` the AC50 was over 30 µM.
`CCCCCCCCCCCCCCCC[N+](C)(C)CC` showed an AC50 of over 30 µM.
Work on `COc1cccc(/C=c2\s/c(=C\C(=O)C(C)(C)C)[nH]c2=O)c1` yielded an AC50 of over 30 µM.
Work on `COc1ccc(C(=O)c2sc3nc(-c4ccc(OC)cc4)ccc3c2N)cc1` yielded an AC50 of over 30 µM.
For `CC1(C)Cc2cccc(C(=O)NCc3ccco3)c2O1`, the AC50 was over 30 µM.
With `CCCOc1ccc(-c2nnc(N)s2)cc1` the AC50 was over 30 µM.
Compound `O=C(Nc1cccc(Cl)c1N1CCOCC1)c1ccc(Br)o1` has an AC50 of over 30 µM.

— PubChem BioAssay AID463205 (Broad Institute, 2010)
